Screening results (PubChem)
Pf growth 48h – P. falciparum growth inhibition at 48 hours (one generation) | Potency, µM (series often up to 28.7 µM), for inactives: at the highest dose activity change, negative = inhibition, hits mostly inhibitors | P. falciparum luciferase growth in erythrocytes, 48 h | 310,000 tested, 5.9% active; further: potency means the concentration at half of the fitted maximal effect; on the % scale 0 is the no-effect control and ±100 the full control effect
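Erythrocytes infected with P. falciparum carrying an integrated firefly luciferase reporter (2% hematocrit, 0.1% parasitemia final) were exposed to compounds in RPMI 1640 with 0.5% Albumax at 37 C, 5% CO2. Growth inhibition was scored as reduced luminescence.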
Cycloheximide cs – counter-screen for Shiga toxin inhibitors: cycloheximide protein synthesis inhibition; cell reporter, cycloheximide protein synthesis inhibition counterscreen; max response, %; 300,000 tested, 12% active; AID 2314; in the data active means max response mostly above about 13%, no sharp cut-off; inactive means mostly below about 14%; further: read at 38.3 µM for the half of the compounds with a filed dose; 0% is about no effect
Pf growth 96h – inhibits malaria parasite growth, 96 h | 320,000 tested, 6.9% active | Potency, µM (highest dose often 28.7 µM), inactives show at the highest dose activity change, negative = inhibition, hits mostly inhibitors | P. falciparum luciferase reporter growth, 96 h; further: potency means the concentration at half of the fitted maximal effect; on the % scale 0 is the no-effect control and ±100 the full control effect
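Erythrocytes infected with luciferase-expressing P. falciparum were dispensed at 2% hematocrit and 0.05% parasitemia (final), then incubated with compounds 96 hours at 37 C in 5% CO2. Luminescence after detection reagent addition reported growth.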
Shiga toxin inh – blocks Shiga toxin action in Vero cells | 290,000 tested, 9.2% active | inhibition, % at 38.7 µM | Vero cells, Shiga toxin protein synthesis inhibition reporter; in the data active means inhibition mostly above about 28%, no sharp cut-off; inactive means mostly below about 43%; further: 0% is about no effect
MARV entry inh – blocks Marburg virus binding to or entry into cells | Potency, µM (highest dose often 37.8 µM), without a hit: top-dose activity change, negative = inhibition, hits mostly inhibitors | 300,000 tested, 1.8% active | Marburg virus pseudotyped entry inhibition, cell reporter; calls by dose curve; tested in HEK293 cells; further: potency means the concentration at half of the fitted maximal effect; on the % scale 0 is the no-effect control and ±100 the full control effect
Lassa entry inh – blocks Lassa virus binding to or entry into cells; Lassa virus pseudotype entry inhibition, cell reporter; Potency, µM (doses to about 37.9 µM), for the others: top-dose activity change, negative = inhibition, most hits filed as inhibitors; 300,000 tested, 1.2% active; calls by dose curve; tested in HEK293 cells; further: potency means the concentration at half of the fitted maximal effect; on the % scale 0 is the no-effect control and ±100 the full control effect; nearly all actives have a fitted effect of over 50% in size
The depositor's hits bear a star; ? = inconclusive; nt = no result given; [ ] = another dose, or the depositor's remark. This is a sample that favours compounds with a hit; in the whole collection about 19% have one here. Unless noted, the call rests on the fitted dose curve; in most records, active means well fitted inhibition curve with a large enough effect; inconclusive means small, poorly fitted or top-dose-only effect, or another doubt; inactive means no such curve, though single readings can be large or run the other way.

SMILES	Pf growth 48h	Cycloheximide cs	Pf growth 96h	Shiga toxin inh	MARV entry inh	Lassa entry inh
N=C1/C(=C\c2ccc(SCc3ccccc3)o2)C(=O)N=C2SC(CC(=O)N3CCOCC3)=NN12	-18%	-5	?	20	nt	nt
COc1ccc(C2=CCCCCC2)c(OC)c1OC	nt	nt	nt	nt	12%[46.1 µM]	24%[46.1 µM]
Cc1cc2sc3ccccc3c(=O)c2c(C)c1O	?	71*	29%	85*	?	3%
N#C/C(=N\Nc1ccc(S(=O)(=O)N2CCOCC2)cc1)C(N)=S	15µM*	-1	?	1	6%[46.1 µM]	5%
COCCNC(=S)N1CCN(c2nc(-c3cccc(OC)c3)cs2)CC1	-13%	1	?	4	?	1%[46.1 µM]
CCN1C(=O)/C(=C/N(C)c2ccccc2)OC1=S	46%	25*	-6%	67*	4%	11%
Cc1ccc(NC2CCCN(C(=O)CN3C(=O)c4ccccc4C3=O)C2)cc1C (centres undefined)	?	-1	15µM*	-5	-9%	13%
CCOc1cccc(CN2CCCC(N3CCc4cc(OC)c(OC)cc4C3)C2)c1O (centres undefined)	?	3	?	-5	9%[46.1 µM]	17%[46.1 µM]
CCN(CCCNC(=O)CCc1nc(-c2ccc(OC)cc2)no1)c1cccc(C)c1	nt	-2	13µM*	28	?	?
CC(C)NC(=O)NNC(=O)c1nn(-c2ccc(F)cc2)ccc1=O	?	-1	0%	10	?	7%
CCOc1ccc(CCNC(=O)CCc2c(C)nc3ncnn3c2C)cc1OCC	?	12	5.9µM*	-8	0%	-2%
COc1ccc(-c2cc(-c3n[nH]c(=S)n3-c3cc(OC)ccc3OC)[nH]n2)cc1	-4%	-6	16%	-10	-12%	-6%
COc1ccc(CN2CCC(n3nccc3NC(=O)CCOc3ccccc3)CC2)cc1C	54%	0	?	-12	?	?
O=C(O)c1ccc(NC2=C(Cl)C(=O)c3ccccc3C2=O)cc1	?	-1	?	19	nt	nt
CCCCc1ccc(NC(=S)NN2CCOCC2)cc1	24%	67*	28%	111*	?	?
Cc1ccc(NC(=O)CC2(CC(=O)O)CCCC2)c(C)c1	3%[0.00184 µM]	-5	4.1µM*	7	22%[46.1 µM]	-3%[46.1 µM]
COc1ccc(N=C2SCC(=O)N2CCc2ccc(OC)c(OC)c2)cc1	?	-4	?	-9	nt	nt
C=CCNC(=O)CCNS(=O)(=O)c1ccc(Br)cc1	8%	-3	?	-21	4%	1%
C=CCSC1=C(C#N)C(c2ccc(OCC)cc2)CC(=O)N1 (centres undefined)	nt	-6	7.4µM*	-17	nt	nt
Cc1ccc(N(C(=O)c2cc3ccccc3oc2=O)C2C=CS(=O)(=O)C2)cc1 (centres undefined)	3%	11	?	2	21%	?
CC(C)=CCCN1CCC(NC(=O)C(O)(c2ccccc2)C2CCCC2)CC1 (centres undefined)	nt	-6	nt	-7	nt	nt
COc1ccc(C(CNC(=O)c2ccc(OC)c(S(=O)(=O)N3CCCC3)c2)N2CCCC2)cc1 (centres undefined)	?	nt	10µM*	nt	nt	nt
c1ccc(N2CCN(c3nc4ccccc4n4cnnc34)CC2)cc1	nt	-10	4.1µM*	-17	nt	nt
Cc1cc2cc(C)c3nnc(SCC(=O)N4CCN(C(=O)c5ccco5)CC4)n3c2cc1C	nt	nt	nt	nt	-7%	-15%
COC(=O)c1ccccc1NC(=O)c1cnn2c(C)cc(C)nc12	-16%	0	?	22	-1%	0%
SMILES	Pf growth 48h	Cycloheximide cs	Pf growth 96h	Shiga toxin inh	MARV entry inh	Lassa entry inh
Cc1ccc(/C=N/NC(=O)c2nn(C)cc2Cl)cc1	197%	34*	122%	47*	-29%	?
Cc1csc2nc(COC(=O)c3ccc(F)cc3)cc(=O)n12	nt	nt	nt	nt	nt	-3%[46.1 µM]
CNC(=S)N1CCc2cc(OC)c(OC)cc2C1COc1ccc(F)cc1 (centres undefined)	?	-4	-39%	-6	?	?
N=C1/C(=C/c2ccc(-c3cccc(C(=O)O)c3)o2)C(=O)N=C2SC(CC(=O)N3CCOCC3)=NN12	48%	25*	51%	11	nt	nt
Cc1ccc(S(=O)(=O)N2Cc3ccccc3CC2C(=O)Nc2ccc3c(c2)OCO3)cc1 (centres undefined)	-27%	30*	nt	60*	-14%[46.1 µM]	14%
CSCCCNC(=O)c1ccccc1OC1CCN(S(C)(=O)=O)CC1	34%	9	1%	9	11%[46.1 µM]	nt
CC(C)C[C@H](NC(=O)NC1CCCc2ccccc21)C(=O)O (some centres undefined)	2.3µM*	-3	17%	2	-1%	1%
Cc1ccccc1NC(=O)N1CCCC(c2nc(-c3ccc(F)cc3)no2)C1 (centres undefined)	31%	24*	nt	110*	5%	-20%
Cc1cccc2nc(-c3ccccc3)nc(N[C@@H](CO)c3ccccc3)c12	13µM*	4	13µM*	-11	?	?
O=C(CCCCCNC(=O)N1CCn2c1nc1ccccc12)NCCc1ccccc1	?	-1	7.4µM*	-3	nt	nt
Clc1cccc(-c2nc3ccccn3c2Nc2ccc3c(c2)OCCO3)c1	nt	nt	nt	nt	-25%[46.1 µM]	1%[46.1 µM]
CC(=O)N1c2ccccc2C(C)(c2ccccc2)CC1(C)C (centres undefined)	9.3µM*	-4	nt	5	?	5%
C[C@H](NC(=O)c1nc[nH]c1C(=O)N[C@@H](CCCCNC(=O)OC(C)(C)C)C(=O)OC(C)(C)C)c1ccccc1	10µM*	9	?	-6	nt	nt
Cc1cc(=O)[nH]c(-c2cccs2)n1	6%	1	0%	-6	nt	nt
Clc1ccc(-c2csc(N/N=C\c3cccnc3)n2)cc1	?	28*	37%	11	?	-20%
CCc1ccc(Oc2coc3cc(OCC(=O)Nc4cc(C)ccc4C)ccc3c2=O)cc1	5%	-2	?	-11	-2%[46.1 µM]	-6%[46.1 µM]
O=C(/C=C/c1c(F)cccc1Cl)Nc1ccncc1	73%	61*	-21%	96*	-27%	1%
Oc1[nH]c2ccccc2c1C=Nc1ccc2c(c1)OCCO2	21%	32*	-1%	53	?	?
COc1ccc(NC(=O)Cn2c(=O)c3cc(Cl)ccc3n3nncc23)cc1	nt	nt	nt	nt	16%[46.1 µM]	3%[46.1 µM]
c1ccc(CC2CCN(C3=Nc4cccc5cccc3c45)CC2)cc1	?	13	2%[5.75 µM]	46	16µM*	-10%
Cc1ccc2[nH]c3c(=O)n(CC(=O)N4CCN(C)CC4)ncc3c2c1	45%	1	7.4µM*	-9	nt	nt
Cc1occc1-c1nnc(SCC(=O)N2CCOCC2)o1	-1%	3	40%	24	-1%	11%
O=c1c2c(nc3n1CCS3)c1cc(F)ccc1n2Cc1cc(=O)n2cc(Cl)ccc2n1	?	-4	1.9µM*	13	nt	nt
CCOC(=O)c1ccc2ncc(C(=O)OCC)c(NCc3ccco3)c2c1	nt	27*	1.7µM*	13	-9%	-26%
CC(=O)N1CCC[C@H]1C(=O)O	-4%	1	2%	17	nt	nt
